Assay outcomes from PubChem BioAssay.
DRD3 antagonist = qHTS of D3 Dopamine Receptor Antagonist: qHTS; D(3) dopamine receptor (Homo sapiens), P35462; D3R cells, DiscoveRx beta-arrestin luminescence, antagonist mode; stronger effect = lower value; max response, negative = inhibition, %; 360,000 compounds, 2.5% hits; AID 652054, 2013; in the data active = max response below about -50%; inconclusive = no clear call, values can overlap the other calls; also: % is scaled to controls: 0 for no effect and ±100 for the full control effect
Target sequence (P35462 whole entry, looked up): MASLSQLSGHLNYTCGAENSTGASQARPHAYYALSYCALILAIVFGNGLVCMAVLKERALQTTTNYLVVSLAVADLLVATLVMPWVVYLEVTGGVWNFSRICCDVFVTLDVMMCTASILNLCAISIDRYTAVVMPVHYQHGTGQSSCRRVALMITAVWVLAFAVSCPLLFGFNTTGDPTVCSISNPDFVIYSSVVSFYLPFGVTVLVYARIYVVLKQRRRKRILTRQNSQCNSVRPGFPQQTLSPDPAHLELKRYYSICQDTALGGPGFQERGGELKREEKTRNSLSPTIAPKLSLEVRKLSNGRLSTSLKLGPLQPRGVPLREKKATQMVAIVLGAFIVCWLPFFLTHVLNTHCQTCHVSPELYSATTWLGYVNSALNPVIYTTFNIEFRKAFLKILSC
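Cells expressing the human receptor were seeded at 1500 cells/well, incubated overnight at 37 degrees C in 5% CO2, then exposed to library compounds with dopamine controls for 90 minutes at 37 degrees C before luminescent detection.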
D3 ag = qHTS of D3 Dopamine Receptor Agonist: qHTS; D3R DiscoveRx beta-arrestin cells, luminescence, 90 min; D(3) dopamine receptor (Homo sapiens), P35462; 410,000 compounds, 0.58% hits; max activation, %; in the data active = max activation above about 30%; also: 0% is about no effect
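Cells at 1500/well, incubated overnight, then treated with pinned compounds (dopamine as control) for 90 min at 37 degrees C. DiscoveRx reagent added for 30 - 60 minutes at room temperature; luminescence read.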
ATXN2 expr inh = Primary qHTS for Inhibitors of ATXN expression; HEK-293 ATXN2-luciferase reporter, luminescence, 24 h; Potency, µM (series often up to 57 µM), inactives show top-dose activity change, negative = inhibition, most hits filed as inhibitors; 360,000 compounds, 0.72% hits; AID 1745845, 2022; also: potency is read from the fitted curve at half-maximal effect; % is scaled to controls: 0 for no effect and ±100 for the full control effect; nearly all actives have a fitted effect of over 55% in size
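ATXN2-luciferase reporter cells (luciferase flanked by upstream and downstream ATXN2 gene portions) were treated 24 h at 37 °C with compounds at up to 57 uM. SteadyGlo luminescence gave expression; GF-AFC fluorescence gave viability.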
HepG2 tox = qHTS for Inhibitors of TGF-b: Cytotox Counterscreen. HepG2 CAGA-GFP viability, ATP luminescence, 18 h. Potency, µM (doses to about 46.1 µM), for inactives: top-dose activity change, negative = cytotoxicity, actives largely listed as cytotoxic. 410,000 compounds, 0.76% hits. AID 588856, 2011; also: potency is read from the fitted curve at half-maximal effect
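CellTiter-Glo luminescence gave cytotoxicity after 18 hours at 37 degrees C. The cells were HepG2 CAGA-GFP in 1% FBS DMEM, stimulated with 500 pg/mL TGF-beta after compound addition. %Activity was normalised to no-cell wells (complete cell-killing) and DMSO (no toxicity), and curves were fitted and classified.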
ATXN viability = Viability Counterscreen for Primary qHTS for Inhibitors of ATXN expression; S2 cells (HEK-293 line with an ATXN2-luciferase reporter) viability, CellTiter-Fluor protease fluorescence, 24 h; Potency, µM (top dose mostly 56.7 µM), most hits filed as cytotoxic; 400,000 compounds, 0.49% hits; also: potency is read from the fitted curve at half-maximal effect; nearly all actives have a fitted effect of over 40% in size
TGFb SMAD3 inh = qHTS for Inhibitors of TGF-b. Potency, µM (titrated, usually from 46.1 µM), for the others: top-dose activity, negative = inhibition, usual class: inhibitors. AID 588855, 2011. 410,000 compounds, 1.2% hits. HepG2 CAGA-GFP TGF-b/SMAD3 reporter, GFP fluorescence, 18 h; TGF-beta stimulated, 500 pg/mL final; also: potency is read from the fitted curve at half-maximal effect; % is scaled to controls: 0 for no effect and ±100 for the full control effect; nearly all actives have a fitted effect of over 65% in size
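HEPG2 CAGA-GFP cells (1000/well, DMEM with 1% FBS) were pre-incubated 2 h at 37 degrees C, given compound by pin tool, then stimulated with TGF-beta at 500 pg/mL final for 18 h before per-cell GFP fluorescence imaging.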
* = called active by the depositor; i = inactive; ? = inconclusive; . = no result shown; ! = not confirmed by another sample; [ ] = dose if it differs, or a comment. Only some compounds are listed: those with a hit (about 4.8% of all), similar ones and a draw of the others. Unless noted, calls follow the shape of the dose curve; as a rule, active = well fitted curve in the direction sought with a large enough effect; inconclusive = small, poorly fitted or top-dose-only effect, or another doubt; inactive = no such curve, though single readings can be large; an effect the other way counts as inactive or inconclusive.

SMILES | DRD3 antagonist | D3 ag | ATXN2 expr inh | HepG2 tox | ATXN viability | TGFb SMAD3 inh
Cc1ccc(CNC(=O)C2CCN(c3ncnc4c3nc3n4CCCCC3)CC2)cc1 | . | -8.7 | . | -4.9% | . | -14.1%
CCCc1cnc(Nc2nc(C(N)Cc3ccc(C(F)(F)F)cc3)cs2)nc1 (configuration not stated) | 54.2 | 3.5 | -15.8% | 11.2µM* | . | ?
CCn1c(SCC(=O)NCC2CCCO2)nc2c([nH]c3ccccc32)c1=O (configuration not stated) | 0.9 | 8.1 | 19.4% | -19.2% | i | -4.4%
CCN(CC)CCN(C)c1ccc(/C=C/c2ccnc3ccccc23)cc1 | . | . | . | -55.3% | . | ?
CCN1CCCC1CNc1ccc(S(C)(=O)=O)cc1[N+](=O)[O-] (configuration not stated) | -54.1* | -18.2 | 2.2% | -39.5% | i | -16.8%
Cc1ccc(S(=O)(=O)c2ncccc2[N+](=O)[O-])cc1 | -90.0* | -6.7 | . | -12.4% | 5.01µM* | 2.51µM*
Cc1cccc2c1-c1sc(C(=O)NCCCN3CCCC(C)C3)cc1CO2 (configuration not stated) | -75.8* | -9.8 | 35.5µM* | -100.5% | ? | ?
COc1nc2ccccc2nc1N1CCN(Cc2ccc3c(c2)OCO3)CC1 | -114.3* | 4.5 | -35.7% | 4.5% | i | -3.8%
COc1ccc(C(CNC(=O)C(CCSC)NC(=O)c2ccccc2Cl)N2CCCCC2)cc1 (configuration not stated) | -59.1* | -22.6 | -9.5% | 3.4% | i | -26.8%
CCCNC(=O)c1ccc(CN2CCc3ccccc3C2)cc1 | -15.2 | -29.8 | 7.5% | -15.7% | i | -0.5%
CCCCC/C=C\CCC(=O)N[C@H]1[C@H](Oc2c3cc4cc2Oc2ccc(cc2Cl)[C@@H](O[C@@H]2O[C@H](CO)[C@@H](O)[C@H](O)[C@H]2NC(C)=O)[C@@H]2NC(=O)[C@H](NC(=O)[C@@H]4NC(=O)[C@H]4NC(=O)[C@@H](Cc5ccc(c(Cl)c5)O3)NC(=O)[C@H](N)c3ccc(O)c(c3)Oc3cc(O)cc4c3)c3ccc(O)c(c3)-c3c(O[C@H]4O[C@H](CO)[C@@H](O)[C@H](O)[C@@H]4O)cc(O)cc3[C@@H](C(=O)O)NC2=O)O[C@H](CO)[C@@H](O)[C@@H]1O | . | -16.7 | . | . | i | .
CCNC(=O)CCCC=CC[C@@H]1[C@H](C=CC(O)CCc2ccccc2)[C@@H](O)C[C@@H]1O (some centres not stated) | . | . | -2.6% | . | . | .
CCN1CCN(c2ccc(S(=O)(=O)N3CCCCC3)cc2NC(=O)Cc2ccc(Cl)c(Cl)c2)CC1 | 8.6 | -5.9 | -11.0% | 17.8µM* | i | 15.8µM*
COc1ccccc1C(=O)C1CCCN(Cc2ccc3c(c2)OCCO3)C1 (configuration not stated) | -50.2* | -38.3 | -23.6% | -24.8% | i | 7.1%
O=C(CSc1nc2c([nH]c3ccccc32)c(=O)n1-c1cccc(Cl)c1)NCC1CCCO1 (configuration not stated) | . | -6.0 | 9.9% | -9.2% | i | 15.6%
OC(COc1ccc(F)cc1Cl)CN1CCC(Cc2ccccc2)CC1 (configuration not stated) | -78.9* | -20.3 | . | 15.8µM* | ? | ?
COc1ccc(C2NC(=S)NC(C)=C2C(=O)c2ccccc2)cc1OC (configuration not stated) | -1.9 | 6.1 | -7.0% | 8.2% | i | -2.3%
CC(=O)N(C)c1ccc(N=Nc2c(C)[nH]n(C(N)=S)c2=O)cc1 | -20.2 | -3.4 | -3.5% | -4.1% | i | -16.7%
CCN1CCC(N(Cc2ccc(F)cc2)C(=O)Nc2cccc(C(F)(F)F)c2)CC1 | . | -18.5 | 28.2µM* | -95.7% | i | ?
Cc1nnc(SCC(=O)N2CC(=O)Nc3ccccc32)n1Cc1ccccc1 | -66.2* | -6.1 | 1.4% | -0.6% | i | -3.6%
Cc1ccn2c(Nc3ccccc3C)c(-c3ccccc3)nc2c1 | . | 3.1 | 13.9% | 12.6µM* | ? | -3.5%
O=C(CCS(=O)(=O)c1ccccc1)Nc1nc2cc3c(cc2s1)OCCO3 | -6.1 | -6.3 | 25.0% | -87.0% | i | 12.6µM*
CC(=O)Nc1ccc(OCC(O)CN2CCN(S(=O)(=O)c3ccc(NC(C)=O)cc3)CC2)cc1 (configuration not stated) | -0.1 | -17.0 | -1.7% | -2.8% | i | 13.4%
O=C(c1ccc2c3c(cccc13)CC2)C1CCCN(Cc2ccccn2)C1 (configuration not stated) | -51.2* | -33.3 | ? | -22.6% | ? | -30.3%
CC(=O)c1ccc(N2C(=O)N(Cc3cccc(C(F)(F)F)c3)c3ccccc3S2(=O)=O)cc1 | . | -1.0 | -2.5% | -9.0% | i | ?
SMILES | DRD3 antagonist | D3 ag | ATXN2 expr inh | HepG2 tox | ATXN viability | TGFb SMAD3 inh
O=C(NNC(=O)c1cccc(Br)c1)Nc1ccc(Cl)cc1 | -66.7* | -15.7 | 0.3% | 7.7% | i | 48.5%
COc1ccc(NC(=O)C2CCC(CNc3c(N4CCC(C)CC4)c(=O)c3=O)CC2)cc1OC (configuration not stated) | -104.7*! | 1.9 | -2.1% | 2.2% | i | -6.1%
CCc1nn(CC(=O)NC(C)CC)c(=O)c2cc3occc3n12 (configuration not stated) | . | -7.2 | 1.0% | 5.1% | i | ?
COC(=O)[C@@H]1[C@@H](C)N(Cc2ccccc2)C(=O)N[C@H]1c1ccccc1 | 18.6 | 10.4 | 0.8% | -0.2% | i | 1.9%
COCC(=O)Nc1cc(C(=O)N2CCN(c3ccccc3)C(=O)C2)cc2nc(-c3ccccc3)n(C)c12 | . | . | . | . | i | .
CC1(c2nc3ccccc3[nH]2)c2ccccc2C(=O)N1Cc1ccccc1 (configuration not stated) | -55.3* | -7.1 | 1.2% | . | i | .
COc1ccc2nc(Sc3c([N+](=O)[O-])nc(C)n3Cc3ccccc3)[nH]c2c1 | -75.4* | -9.8 | -16.2% | -31.9% | ? | ?
CC(=O)N[C@H]1[C@H]([C@H](O)[C@H](O)CO)OC(C(=O)O)=C[C@@H]1N=C(N)N | . | -7.0 | 8.1% | . | i | .
CCN(CC)S(=O)(=O)c1ccc(C)c(NC(=O)CNCc2ccccc2OC)c1 | -24.0 | 32.8* | -17.8% | -15.5% | i | -1.5%
Cc1cc(C)n(-c2nc(NC(C)C)nc(NC(C)(C)C)n2)n1 | . | . | . | -14.6% | . | 3.2%
CCc1ccc(NC(=O)c2cc(CN3CCOCC3)on2)cc1 | . | -2.0 | 15.0% | -3.4% | i | 6.5%
Nc1c2c(nc3ccccc13)N(C1CCCCC1)CC2 | -82.6* | 0.2 | -23.6% | -27.2% | i | 3.5%
CCC1CCCCN1CCCNC(=O)c1c(C)oc2ncn(CC(C)C)c(=O)c12 (configuration not stated) | . | -6.4 | -2.8% | -12.1% | i | -19.0%
COc1ccccc1NC(=O)NCCCN1CCN(c2cccc(Cl)c2)CC1 | -108.3* | 1.5 | -18.4% | -37.7% | i | -12.2%
